This note sets out measurements from the antibiotic and cytotoxicity screens of Wong et al. (2023).

Molecules are shown by their SMILES. The whole screen tested about 39,000 compounds, of which about 3,300 (8.5%) were called active. Only a selection was taken, and actives are over-represented in it overall.

This assay has as its system HepG2. In words: cytotoxicity call (relative viability < 0.9). The note with it: 10 µM.
`COc1ccc(CN(C)C[C@H]2OCCCC[C@H](C)Oc3ccc(NC(=O)Nc4cccc5ccccc45)cc3C(=O)N([C@@H](C)CO)C[C@@H]2C)cc1`: the cytotoxicity call was “inactive”.

Take `COc1ccc(S(=O)(=O)Nc2ccc3c(c2)C(=O)N([C@H](C)CO)C[C@H](C)[C@H](CN(C)S(=O)(=O)c2ccc(F)cc2)O3)cc1`: the cytotoxicity call is “inactive”.

For the molecule `C[C@@H]1CN([C@@H](C)CO)C(=O)c2c(c3ccccc3n2C)-c2ccccc2CO[C@@H]1CN(C)S(=O)(=O)c1ccc(Cl)cc1`, the cytotoxicity call is “inactive”.

Take `C[C@H](CO)N1C[C@H](C)[C@@H](CN(C)C(=O)Nc2cccc3ccccc23)Oc2ccc(NS(=O)(=O)c3cccs3)cc2CC1=O`: the cytotoxicity call was “inactive”.

As for `CC(C)NC(=O)Nc1ccc2c(c1)C(=O)N([C@H](C)CO)C[C@@H](C)[C@H](CN(C)S(=O)(=O)c1cn(C)cn1)OCCCC[C@H](C)O2`, the cytotoxicity call was “inactive”.

Regarding `COc1cccc(S(=O)(=O)N(C)C[C@@H]2Oc3cc(C#CCN(C)C)ccc3S(=O)(=O)N([C@@H](C)CO)C[C@H]2C)c1`, the cytotoxicity call was “inactive”.

With `C[C@@H]1CN([C@H](C)CO)C(=O)c2cc(NC(=O)Nc3cccc4ccccc34)ccc2O[C@H]1CN(C)C(=O)Nc1ccc(F)cc1`, the cytotoxicity call was “inactive”.

Turning to `C=CCn1c(=O)c2cnc(Nc3ccc(N4CCN(C)CC4)cc3)nc2n1-c1cccc(C(C)(C)O)n1`, the cytotoxicity call was “active”.

For the molecule `COc1cc(CC=Cc2ccccc2)c(OC)cc1O`, the cytotoxicity call was “inactive”.

Consider `CC[C@@]1(O)C(=O)OCc2c1cc1n(c2=O)Cc2c-1nc1cc(F)c(C)c3c1c2[C@@H](N)CC3`, for which the cytotoxicity call was “active”.

As for `C#CC1(O)CCC2C3CCc4cc(O)ccc4C3CCC21C` (configuration not stated), the cytotoxicity call is “active”.

For `C[C@H](CO)N1C[C@H](C)[C@H](CN(C)C(=O)c2ccccn2)Oc2cc(C#Cc3ccccc3)ccc2S1(=O)=O`, the cytotoxicity call was “inactive”.

As to `COc1ccc(NC(=O)Nc2ccc3c(c2)CC(=O)N([C@H](C)CO)C[C@H](C)[C@H](CN(C)Cc2ccc(Cl)c(Cl)c2)O3)cc1`, the cytotoxicity call was “active”.

With `O=C(c1ccco1)N1CCNCC1`, the cytotoxicity call was “inactive”.

Regarding `COC(=O)c1c2oc(c1C(=O)OC)C(=O)N[C@@H](Cc1ccccc1)Cn1cc(nn1)[C@H](Cc1ccccc1)NC(=O)N[C@@H](CO)CC2`, the cytotoxicity call was “inactive”.

Consider `COc1ccc(S(=O)(=O)N(C)C[C@@H]2Oc3c(NC(=O)c4ccncc4)cccc3C(=O)N([C@@H](C)CO)C[C@H]2C)cc1`, for which the cytotoxicity call is “inactive”.

Turning to `C[C@H](CO)N1C[C@H](C)[C@H](CN(C)C(=O)Nc2cccc3ccccc23)Oc2ncc(-c3cccc(C(F)(F)F)c3)cc2C1=O`, the cytotoxicity call was “inactive”.

With `COc1ccc(NC(=O)Nc2ccc3c(c2)C(=O)N([C@@H](C)CO)C[C@H](C)[C@@H](CN(C)Cc2ccc(C(F)(F)F)cc2)O3)cc1`, the cytotoxicity call is “active”.

On to `C[C@H]1CN([C@@H](C)CO)C(=O)c2cc(NS(=O)(=O)c3ccc(F)cc3)ccc2O[C@H]1CN(C)Cc1ccc(-c2ccccc2)cc1`, for which the cytotoxicity call was “inactive”.

Regarding `C[C@H]1CN([C@@H](C)CO)C(=O)Cc2cc(NC(=O)CCCCCC(=O)Nc3ccccc3N)ccc2O[C@H]1CN(C)Cc1ccccc1`, the cytotoxicity call is “inactive”.

For `CN1CCCN=C1C=Cc1cccs1.O=C(O)c1cc2ccccc2c(Cc2c(O)c(C(=O)O)cc3ccccc23)c1O`, the cytotoxicity call was “inactive”.

As for `O=c1c(O)c(-c2ccccc2)oc2ccccc12`, the cytotoxicity call was “inactive”.

For `C[C@@H]1CCCCO[C@@H](CN(C)C(=O)Nc2ccc(C(F)(F)F)cc2)[C@@H](C)CN([C@H](C)CO)C(=O)c2cc(NC(=O)c3ccncc3)ccc2O1`, the cytotoxicity call is “inactive”.

Regarding `C[C@@H]1CCCCO[C@@H](CN(C)CC2CCCCC2)[C@H](C)CN([C@@H](C)CO)C(=O)c2cc(NC(=O)NC3CCCCC3)ccc2O1`, the cytotoxicity call is “inactive”.

Regarding `Cc1cc(C(=O)Nc2cccc3c2O[C@H](CN(C)Cc2ccccc2)[C@H](C)CN([C@@H](C)CO)C3=O)n(C)n1`, the cytotoxicity call was “inactive”.

Take `COc1ccc(CN(C)C[C@H]2Oc3ccc(NS(=O)(=O)c4c(C)noc4C)cc3CC(=O)N([C@H](C)CO)C[C@H]2C)cc1`: the cytotoxicity call was “inactive”.

As to `COc1ccc(S(=O)(=O)N(C)C[C@H]2Oc3c(NS(=O)(=O)c4cn(C)cn4)cccc3C(=O)N([C@H](C)CO)C[C@@H]2C)cc1`, the cytotoxicity call was “inactive”.

`CCCCC[C@H]1C[C@H](O[C@H]2O[C@@H](CO)[C@@H](O)[C@@H](O)[C@@H]2O)CC(=O)O1`: the cytotoxicity call is “inactive”.

For the molecule `C[C@@H]1CCCCO[C@@H](CN(C)Cc2ccc(C(F)(F)F)cc2)[C@H](C)CN([C@H](C)CO)C(=O)c2cc(NS(=O)(=O)c3ccc(F)cc3)ccc2O1`, the cytotoxicity call is “inactive”.

As to `C[C@H](CO)N1C[C@H](C)[C@@H](CN(C)Cc2ccc(-c3ccccc3)cc2)Oc2ccc(NC(=O)Nc3ccc4c(c3)OCO4)cc2C1=O`, the cytotoxicity call was “inactive”.

As to `O=C(C[C@@H]1CC[C@H]2[C@@H](COC[C@@H](O)CN2Cc2cc(F)ccc2F)O1)N[C@H]1CCN(Cc2ccccc2)C1`, the cytotoxicity call was “inactive”.

Consider `COc1ccc(NC(=O)Nc2cccc3c2O[C@H](CN(C)C(=O)Nc2ccc(C(F)(F)F)cc2)[C@H](C)CN([C@H](C)CO)C3=O)cc1`, for which the cytotoxicity call was “inactive”.

Regarding `CCN(CC)CCOC(=O)C1(C2CCCCC2)CCCCC1.Cl`, the cytotoxicity call was “inactive”.

As for `C[C@H](CO)N1C[C@H](C)[C@H](CN(C)S(=O)(=O)c2ccccc2)Oc2c(NS(C)(=O)=O)cccc2C1=O`, the cytotoxicity call is “inactive”.

As to `C[C@@H]1CCCCO[C@@H](CN(C)C(=O)Nc2ccc(C(F)(F)F)cc2)[C@@H](C)CN([C@H](C)CO)C(=O)c2cc(NS(=O)(=O)c3ccc(F)cc3)ccc2O1`, the cytotoxicity call is “active”.

As for `CC(C)NC(=O)Nc1ccc2c(c1)CC(=O)N([C@@H](C)CO)C[C@H](C)[C@H](CN(C)S(=O)(=O)c1ccc(F)cc1)O2`, the cytotoxicity call was “inactive”.

Take `C[C@H](CO)N1C[C@H](C)[C@@H](CN(C)C(=O)Nc2cccc3ccccc23)OCCCC[C@H](C)Oc2ccc(NS(=O)(=O)c3cccs3)cc2C1=O`: the cytotoxicity call was “active”.

In the case of `CC(C)NC(=O)N(C)C[C@H]1Oc2ccc(NS(=O)(=O)c3ccccc3)cc2C(=O)N([C@@H](C)CO)C[C@@H]1C`, the cytotoxicity call is “inactive”.

Turning to `N[C@@H](Cc1ccc(O)c(O)c1)C(=O)O`, the cytotoxicity call was “inactive”.

For `Clc1ccc(Cn2cccc2)cn1`, the cytotoxicity call is “inactive”.

With `NC(=O)CN1CCCCCC1=O`, the cytotoxicity call was “inactive”.

For the molecule `COCCNC(=O)[C@H]1[C@H](CO)[C@H]2Cn3c(cccc3=O)[C@@H]1N2S(=O)(=O)c1ccccc1C`, the cytotoxicity call was “inactive”.

Consider `C[C@H]1CN([C@@H](C)CO)C(=O)Cc2cc(NC(=O)Cn3cnnn3)ccc2O[C@H]1CN(C)Cc1ccc(Oc2ccccc2)cc1`, for which the cytotoxicity call was “inactive”.

With `CNC(=NC#N)NCCSCc1nc[nH]c1C`, the cytotoxicity call is “inactive”.

As to `COc1ccc(NC(=O)Nc2ccc3c(c2)CC(=O)N([C@@H](C)CO)C[C@H](C)[C@@H](CN(C)Cc2ccc(C(F)(F)F)cc2)O3)cc1`, the cytotoxicity call was “inactive”.

On to `C[C@@H]1CN([C@@H](C)CO)C(=O)Cc2cc(NC(=O)C3CCCCC3)ccc2O[C@@H]1CN(C)S(C)(=O)=O`, for which the cytotoxicity call was “inactive”.

As for `CO[C@H]1CN(C)C(=O)c2ccc(NC(=O)Nc3ccc(Cl)cc3)cc2OC[C@@H](C)N(C(=O)Nc2c(C)noc2C)C[C@@H]1C`, the cytotoxicity call was “inactive”.

`C[C@@H]1CN([C@@H](C)CO)C(=O)c2cc(NC(=O)Nc3ccc(C(F)(F)F)cc3)ccc2O[C@@H](C)CCCCO[C@@H]1CN(C)Cc1ccncc1`: the cytotoxicity call was “active”.

Turning to `C[C@H]1CCCCO[C@H](CN(C)S(=O)(=O)c2cn(C)cn2)[C@@H](C)CN([C@@H](C)CO)C(=O)c2cc(NC(=O)CCCN(C)C)ccc2O1`, the cytotoxicity call was “inactive”.

Regarding `Cc1ccc(S(=O)(=O)Nc2cccc3c2O[C@H](CN(C)Cc2ccc(Oc4ccccc4)cc2)[C@@H](C)CN([C@H](C)CO)C3=O)cc1`, the cytotoxicity call was “inactive”.

As to `C[C@@H]1CCCCO[C@H](CN(C)S(=O)(=O)c2cccs2)[C@H](C)CN([C@@H](C)CO)C(=O)c2cc(NC(=O)CCC(F)(F)F)ccc2O1`, the cytotoxicity call is “inactive”.

For `C[C@@H]1CCCCO[C@@H](CN(C)Cc2ccccc2)[C@@H](C)CN([C@H](C)CO)C(=O)c2cc(NC(=O)NC3CCCCC3)ccc2O1`, the cytotoxicity call was “inactive”.

On to `C[C@H]1CN([C@@H](C)CO)C(=O)c2cc(NC(=O)Nc3ccc(F)cc3)ccc2O[C@@H]1CN(C)Cc1ccc(C(F)(F)F)cc1`, for which the cytotoxicity call was “inactive”.

With `C[C@@H]1CCCCO[C@H](CN(C)Cc2ccncc2)[C@H](C)CN([C@@H](C)CO)C(=O)c2cc(NC(=O)CCC(F)(F)F)ccc2O1`, the cytotoxicity call is “inactive”.

Take `C[C@@H]1CCCCO[C@H](CN(C)S(=O)(=O)c2ccccc2)[C@@H](C)CN([C@@H](C)CO)C(=O)c2cc(NS(=O)(=O)c3cn(C)cn3)ccc2O1`: the cytotoxicity call was “inactive”.

As for `CC(C)NC(=O)Nc1ccc2c(c1)C(=O)N([C@@H](C)CO)C[C@H](C)[C@@H](CN(C)C(=O)Nc1ccc(F)cc1)OCCCC[C@@H](C)O2`, the cytotoxicity call is “inactive”.

For `CN(C)CC(=O)N[C@@H]1CC[C@H](CCNC(=O)C2CC2)O[C@H]1CO`, the cytotoxicity call is “inactive”.

Turning to `C[C@H]1CCCCO[C@H](CN(C)C(=O)Cc2ccccc2)[C@@H](C)CN([C@@H](C)CO)C(=O)c2cc(NC(=O)Nc3ccc4c(c3)OCO4)ccc2O1`, the cytotoxicity call was “inactive”.

Consider `COc1ccc(S(=O)(=O)N[C@@H](CNc2nc(C)nc(N3CCC(c4ccc5c(n4)NCCC5)CC3)c2C)C(=O)O)cc1`, for which the cytotoxicity call was “active”.

On to `C[C@H](CO)N1C[C@H](C)[C@H](CN(C)Cc2ccc(Oc3ccccc3)cc2)Oc2ccc(NS(=O)(=O)c3ccc(F)cc3)cc2CC1=O`, for which the cytotoxicity call was “active”.

As for `C[C@H]1CN([C@@H](C)CO)C(=O)Cc2cc(NS(C)(=O)=O)ccc2O[C@@H]1CN(C)Cc1ccc(C(F)(F)F)cc1`, the cytotoxicity call is “inactive”.

With `C[C@@H]1CN([C@@H](C)CO)C(=O)c2cccc(NS(=O)(=O)c3cccs3)c2O[C@@H]1CN(C)CC1CC1`, the cytotoxicity call was “inactive”.
